# Records with an inconclusive call do not appear. The source made the active and inactive calls. The calls were made as follows: active = hit-call score of the fitted dose curve at least 0.9, where 1 is the maximum; inconclusive = response in the unintended direction; inactive = score below 0.9.
# Read-out: alkyl and aryl transferase (GSTA2), GSTA2 (gene 2939)
# Assay: CLD_GSTA2_24hr: CellzDirect (CLD) Gene Expression Assay for alkyl and aryl transferase (GSTA2) at 24 hours (AID 2283693)
# Method: CLD_24hr is a cell-based, multiplexed-readout assay that uses hepatocyte, a human liver primary cell, with measurements taken at 24 hours after chemical dosing in a 96-well plate.CLD_GSTA2_24hr is one of 16 assay component(s) measured or calculated from the CLD_24hr assay. It is designed to make measurements of mRNA induction, a form of inducible reporter, as detected with chemiluminescence signals by Quantitative Nuclease Protection Assay (qNPA) technology.Data from the assay component CLD_GSTA2_24hr was analyzed at the endpoint, CLD_GSTA2_24hr, in the positive analysis fitting direction relative to DMSO as the negative control and baseline of activity. Using a type of inducible reporter, gain-of-signal activity can be used to understand changes in the reporter gene as they relate to the gene GSTA2. Furthermore, this assay endpoint can be referred to as a primary readout. To generalize the intended target to other relatable targets, this assay endpoint is annotated to the transferase intended target family, where subfamily is alkyl and aryl transferase.
# Human hepatocyte cultures were treated daily for two consecutive days with fresh dosing solutions containing appropriate concentrations of the 320 ToxCast chemicals (chemical identities were blinded to CellzDirect and other ToxCast collaborators), vehicle control (0.2% DMSO), and positive control inducers as summarized in Table 1. Due to the large number of treatment groups and chemicals examined, the ToxCast chemicals were divided into two groups (spanning two independent cultures of hepatocytes from separate donor preparations (Hu778: ToxCast plates 1 and 2; Hu776: ToxCast plates 3 and 4). Each preparation of human hepatocyte cultures was treated with respective vehicle control, medium only control, set of six positive controls/reference chemicals for the five hepatic receptor pathways, and a subset of eight of the ToxCast chemicals (indoxacarb, pyrithiobac-sodium, norflurazon, cyhalofop-butyl, methomyl, thiram, acetochlor, and propiconazole). These replicate data, coupled with internal replicates designed within the blinded ToxCast chemical library, provided additional data to evaluate interindividual differences between hepatocyte preparations and their potential impact on chemical profiles.Cell morphology and integrity were evaluated using phase-contrast microscopy as an indicator of hepatocyte cell health (Tyson & Green, 1987). Cultures for each treatment group (i.e., media, vehicle [0.2% DMSO], positive control inducers [multiple concentrations], and the ToxCast chemicals [multiple concentrations]) were observed and cell morphology was assessed relative to vehicle control cultures at each harvest time point (0, 6, 24, or 48 h). […] Images were evaluated at the conclusion of the study to assess changes in cell integrity and account for the effects of chemical exposure on uncharacteristic changes in concentration-dependent gene expression profiles. The results from these determinations of apparent cytotoxicity were annotated (yes/no) alongside the corresponding qNPA data for reference.At the conclusion of each treatment period, hepatocyte cultures (96-well) were washed with 1 volume of HBSS, lysed by addition of 25 ul ArrayPlate lysis buffer (HTG, Tucson, AZ), and 70 ul/well of Denaturation Oil, denatured by incubation at 95C for 10 min, and frozen at approximately -70C until analysis by nuclease protection assay (qNPA) (Roberts et al., 2007). For qNPA analysis, cell lysates were thawed at 50C for approximately 30 min, qNPA probes were added, and samples were incubated at 95C for 10 min to begin the detection process by denaturing the target RNA, dissociating the duplexes and secondary structure hybridization. At the conclusion of the hybridization period, S1 nuclease reagent was added to each sample to digest all nonprotected nucleotides at 50C for 60-90 min. […]
row,SMILES,outcome
1,CCCCC(CC)COC(=O)c1ccccc1C(=O)OCC(CC)CCCC (configuration not stated),inactive
2,COc1nc(C)nc(NC(=O)NS(=O)(=O)c2ccccc2CCC(F)(F)F)n1,inactive
3,Cc1c(F)c(F)c(COC(=O)C2C(/C=C(\Cl)C(F)(F)F)C2(C)C)c(F)c1F (configuration not stated),inactive
4,CC(C)C1(C)N=C(c2nc3ccccc3cc2C(=O)O)NC1=O (configuration not stated),inactive
5,COP(=S)(OC)Oc1nc(Cl)c(Cl)cc1Cl,inactive
6,C=CCC1=C(C)C(OC(=O)C2C(C=C(C)C)C2(C)C)CC1=O (configuration not stated),inactive
7,Fc1ccc(Oc2ccnc3cc(Cl)cc(Cl)c23)cc1,inactive
8,COC(=O)C(C)Oc1ccc(Oc2ccc(Cl)cc2Cl)cc1 (configuration not stated),inactive
9,CCNc1nc(Cl)nc(NC(C)C)n1,inactive
10,CS/C(C)=N/OC(=O)N(C)SN(C)C(=O)O/N=C(\C)SC,inactive
11,CCNc1nc(Cl)nc(NCC)n1,inactive
12,CCOC(=O)C(Cl)Cc1cc(-n2nc(C)n(C(F)F)c2=O)c(F)cc1Cl (configuration not stated),inactive
13,COc1nc(C)nc(NC(=O)NS(=O)(=O)c2ccccc2Cl)n1,inactive
14,C#CCOS(=O)OC1CCCCC1Oc1ccc(C(C)(C)C)cc1 (configuration not stated),inactive
15,COC(=O)c1ccccc1C(=O)OC,inactive
16,O=C(O)c1nc(Cl)ccc1Cl,inactive
17,CO/C=C(/C(=O)OC)c1ccccc1Oc1cc(Oc2ccccc2C#N)ncn1,inactive
18,C=CCC1=C(C)[C@@H](OC(=O)[C@@H]2[C@@H](C=C(C)C)C2(C)C)CC1=O,inactive
19,CCCCNC(=O)n1c(NC(=O)OC)nc2ccccc21,inactive

row,SMILES,outcome
1,CCOC(=O)CC(SP(=S)(OC)OC)C(=O)OCC (configuration not stated),inactive
2,CNC(=O)ON=CC(C)(C)SC,inactive
3,COc1ccc(C(c2ccc(OC)cc2)C(Cl)(Cl)Cl)cc1,inactive
4,CCCCNC(=O)OCC#CI,inactive
5,N#Cc1cc(Br)c(O)c(Br)c1,inactive
6,Cc1ccc(-c2c(Cl)nc(C#N)n2S(=O)(=O)N(C)C)cc1,inactive
7,CCc1nn(C)c(C(=O)NCc2ccc(C(C)(C)C)cc2)c1Cl,inactive
8,N#CC(CCc1ccc(Cl)cc1)(Cn1cncn1)c1ccccc1 (configuration not stated),inactive
9,CC1COC(Cn2cncn2)(c2ccc(Oc3ccc(Cl)cc3)cc2Cl)O1 (configuration not stated),inactive
10,N#Cc1nn(-c2c(Cl)cc(C(F)(F)F)cc2Cl)c(N)c1S(=O)C(F)(F)F (configuration not stated),inactive
11,OC(c1ccc(Cl)cc1)(c1cncnc1)c1ccccc1Cl (configuration not stated),inactive
12,CCCCOC(=O)c1ccccc1C(=O)OCCCC,inactive
13,CC(C)(C)c1ccc(CSc2cnn(C(C)(C)C)c(=O)c2Cl)cc1,inactive
14,CC(Oc1ccc(Cl)cc1Cl)C(=O)O (configuration not stated),inactive
15,COC(=O)N(OC)c1ccccc1COc1ccn(-c2ccc(Cl)cc2)n1,inactive
16,Oc1ccccc1-c1ccccc1,inactive
17,COc1cnc(OC)n2nc(NS(=O)(=O)c3c(OCC(F)F)cccc3C(F)(F)F)nc12,inactive
18,CN(C)C(=S)SSC(=S)N(C)C,inactive

# From PubChem BioAssay (EPA / NIEHS)
